Assay results from PubChem BioAssay AID1239 (SRMLSC, 2008).
Hit rate of the full screen: of about 190,000 compounds, about 3,100 (1.6%) were called active. No stated cut-off is given here; in the data, active means fold change above about 3.3; inconclusive means no clear call, values can overlap the other calls; inactive means below that. Shown is part of a subset that was picked to be rich in actives.

assay: activators of NF-kB expression in neurons, primary screen, cell-based, HTS (AID 1239); conditions: human neuronal cells, NF-kB reporter expression; at 12.5 µM; stronger effect = higher value

Row | Compound | fold change
1 | CCOc1cccc(/C=N/N2C(=O)CSC2=S)c1O | 1.38 (inactive)
2 | O=C(/C=C/c1ccc(Cl)cc1)Nc1ccc(S(=O)(=O)Nc2ncccn2)cc1 | 0.93 (inactive)
3 | Cc1cc(NS(=O)(=O)c2ccc(NC(=O)c3cccc(OC(F)F)c3)cc2)nc(C)n1 | 1.45 (inactive)
4 | O=C(OCc1ccc([N+](=O)[O-])cc1)c1ccccn1 | 1.29 (inactive)
5 | CSCC(=O)N1CCCC(C(=O)c2cc(F)ccc2F)C1 (stereo not drawn) | 1.18 (inactive)
6 | Cc1ccnc(Nc2nc3ccccc3s2)n1 | 4.25 (active)
7 | O=C(O)CCn1c(SCc2cc(=O)n3ccccc3n2)nc2ccsc2c1=O | 1.78 (inactive)
8 | COCCNC(=S)N1CCC(NC(=O)C23CC4CC(CC(C4)C2)C3)CC1 | 0.98 (inactive)
9 | CN(c1ccc(C(=O)NCCC2=CCCCC2)cc1)S(C)(=O)=O | 3.37 (active)
10 | COc1ccc(-c2nc3cc([N+](=O)[O-])ccc3o2)cc1OC | 1.48 (inactive)
11 | O=C(O)c1ccc(NC(=O)C2CCCCC2)cc1 | 1.04 (inactive)
12 | CC1(C)CC(=O)C(C2c3ccccc3S(=O)(=O)c3ccccc32)C(=O)C1 | 1.19 (inactive)
13 | CC(C)c1ccc(NC(=O)NC2CCCCC2)cc1 | 5.47 (active)
14 | CC(=O)Cc1nsc(NC(=O)c2csc3c2CCCC3)n1 | 1.73 (inactive)
15 | CCC1C/C(=C/c2cccs2)C(=O)/C(=C/c2cccs2)C1 (stereo not drawn) | 1.07 (inactive)
16 | CC1CN(CCCOc2ccccc2-c2ccccc2)CC(C)O1 (stereo not drawn) | 1.16 (inactive)
17 | O=C(c1ccc(N2CCOCC2)c([N+](=O)[O-])c1)N1CCN(S(=O)(=O)c2cccs2)CC1 | 1.15 (inactive)
18 | Cc1ccccc1NC(=O)Cn1c(=O)n(CC2CCCO2)c(=O)c2ccccc21 (stereo not drawn) | 0.98 (inactive)
19 | COc1ccccc1Cn1c(C)nnc1-c1cnn(C)c1N | 1.41 (inactive)
20 | COc1ccc2c3c(c(=O)oc2c1OCC(=O)C(C)(C)C)CCCC3 | 1.12 (inactive)
21 | COc1ccc(OC)c(/C=C/C(=O)OCC(=O)Nc2ccc3c(c2)OCCO3)c1 | 1 (inactive)
22 | O=C(c1ccccc1)N1CCN(C(=O)N2CCCCC2)CC1 | 1.3 (inactive)
23 | COc1ccccc1CNC(=O)c1ccc(SC)cc1OC | 1.42 (inactive)
24 | Cn1c(=O)n(C)c2cc(C(=O)Nc3ccc4c(c3)OCO4)ccc21 | 1.54 (inactive)
25 | Cc1nonc1NC(=O)CSc1nc2ccccc2cc1C#N | 1.83 (inactive)
26 | CC[n+]1c(C)n(-c2ccccc2)c2ccc(NC(C)=O)cc21 | 0.85 (inactive)

Row | Compound | fold change
27 | CC(C)N1CCC(NC(=O)Nc2ccccc2)CC1 | 1.04 (inactive)
28 | COCCOC(=O)C1=C(C)NC(=O)CC1c1cc2c(cc1Br)OCO2 (stereo not drawn) | 0.99 (inactive)
29 | CCN(CC)C(=O)c1sc2nc(-c3ccccc3)ccc2c1N | 7.06 (active)
30 | CCn1c(/C=C/c2ccc([N+](=O)[O-])o2)nc2ccccc2c1=O | 4.02 (active)
31 | CC(=O)Nc1ccc(NC(=O)C(C)n2c3ccccc3c3nc(=O)cc(C)n32)cc1 (stereo not drawn) | 1.25 (inactive)
32 | Cc1csc(NC(=O)NC2(C(F)(F)F)Oc3ccccc3O2)n1 | 5.29 (active)
33 | O=C(NCc1ccccc1)C1CCCN(c2nc3ccsc3c(=O)s2)C1 (stereo not drawn) | 1.06 (inactive)
34 | COc1ccc(C2=NOC(COC(=O)c3ccc4ccccc4n3)C2)cc1 (stereo not drawn) | 1.25 (inactive)
35 | CCCOc1ccc(C(=O)NCCc2ccccc2)cc1 | 6.46 (active)
36 | COC(=O)C(C)NC(=O)COc1ccc2ccccc2c1 (stereo not drawn) | 1.1 (inactive)
37 | O=C(Nc1cccc(S(=O)(=O)Nc2ccc(Cl)cc2)c1)c1ccc2c(c1)OCCO2 | 0.68 (inactive)
38 | Cc1nn2cc(-c3ccc(Cl)cc3)cnc2c1Br | 4.06 (active)
39 | CN(C)c1ccnc(Nc2ccc(F)cc2)c1C#N | 1.02 (inactive)
40 | O=C(COc1ccc(Cl)cc1)NCc1nnc(SCC(=O)NCC2CCCO2)o1 (stereo not drawn) | 1.01 (inactive)
41 | CCCC(=O)Nc1cccc(-c2cn3ccsc3n2)c1 | 1.3 (inactive)
42 | O=C(O)c1ccc(N=NN2CCOCC2)cc1 | 1.3 (inactive)
43 | Cn1cc(Cl)c(C(=O)NNC(=S)Nc2cccc(Cl)c2)n1 | 1.46 (inactive)
44 | O=C(CCc1ccccc1)Nc1ccc(NC(=O)C2CCCCC2)nc1 | 1.04 (inactive)
45 | NC(=O)Cc1nc2scc(-c3ccc(Cl)cc3)c2c(=O)[nH]1 | 0.99 (inactive)
46 | Cc1ccc(N(NC(=O)C(C)(C)O)C(=O)c2ccccc2)cc1C | 1.37 (inactive)
47 | O=c1oc2ccccc2cc1-c1cn(-c2ccccc2)c(=S)[nH]1 | 0.83 (inactive)
48 | C(=N\Nc1ccc2ccccc2n1)/c1ccc2c(c1)OCO2 | 1.78 (inactive)
49 | CCOC(=O)c1[nH]ncc1CN1CCCC(C(=O)c2ccc(OC)cc2C)C1 (stereo not drawn) | 1.04 (inactive)
50 | Cc1ccc(-c2cn3cc([N+](=O)[O-])ccc3n2)cc1 | 4.75 (active)
51 | Cc1nn(C)c(C)c1Sc1ccccc1N | 0.93 (inactive)
52 | COc1cccc(/C=C/C(=O)Nc2ccc3c(c2)OCCO3)c1 | 6.74 (active)

Row | Compound | fold change
53 | Cc1cc(C)n(CCNCc2c(C(=O)N3C[C@@H](C)O[C@@H](C)C3)nc3ccc(Cl)cn23)n1 | 0.98 (inactive)
54 | CC(C)Cc1cc(C(=O)Nc2cc(Br)ccc2O)no1 | 6.03 (active)
55 | CCC(=O)NC(=Nc1nc2ccccc2s1)NC(=O)CC | 6.73 (active)
56 | COc1ccccc1N(C)S(=O)(=O)c1ccc(Cl)c(C(=O)N2CCC(C(N)=O)CC2)c1 | 1.12 (inactive)
57 | CN1CCN(c2ccc(NC(=O)c3ccc4c(c3)OCCO4)cc2Cl)CC1 | 3.36 (active)
58 | Cc1ccccc1OCCC(=O)Nc1c(C)n(C)n(-c2ccccc2)c1=O | 0.99 (inactive)
59 | Cc1ccccc1Nc1scc(-c2ccc(Br)cc2)[n+]1-c1ccccc1C | 0.87 (inactive)
60 | CC(C)C(=O)Nc1ccc2oc(=O)ccc2c1 | 1.14 (inactive)
61 | COc1cc(/C=N/NC(=O)c2cc(C)n(-c3ccc(F)cc3)c2C)cc(OC)c1O | 1.02 (inactive)
62 | Cc1ccc(S(=O)(=O)Nc2nc3ccccc3s2)cc1[N+](=O)[O-] | 1.51 (inactive)
63 | O=C(COc1ccccc1[N+](=O)[O-])NC1CC1 | 1.17 (inactive)
64 | O=C(c1cc(-c2ccccc2O)on1)N1CCCC1 | 2.02 (inactive)
65 | COc1cccc2sc(NNC(=O)c3nc4ccccc4s3)nc12 | 1.13 (inactive)
66 | Cc1nn(-c2ccccc2)c2c1C(c1cccc([N+](=O)[O-])c1)N(c1ccccc1)C(=O)N2 (stereo not drawn) | 1.17 (inactive)
67 | CC(C)C(=O)Nc1cccc(NC(=O)c2ccc([N+](=O)[O-])cc2Cl)c1 | 1.13 (inactive)
68 | COc1ccc(-c2cn3cccnc3n2)cc1 | 2.19 (inactive)
69 | O=C(NCc1ccccc1)C1=C[C@@H](c2ccc(C(F)(F)F)cc2)C[C@@H](OCc2ccc(CO)cc2)O1 | 0.94 (inactive)
70 | CCOc1cc(NC(=S)NCCCN(C)C)c(OCC)cc1NC(=O)C1CC1 | 0.96 (inactive)
71 | NC(=O)N1CCc2ccccc21 | 1.08 (inactive)
72 | N/C(=N\OC(=O)CC1CCCCC1)c1ccccc1 | 1.45 (inactive)
73 | CC(C)(C)NS(=O)(=O)c1ccc(NC(=O)NC2CCCCC2)cc1 | 0.89 (inactive)
74 | Cc1ccccc1Nc1nc(N)nc(CSc2ccccc2)n1 | 5.08 (active)
75 | O=C(Nc1nc(-c2ccc(-c3ccccc3)cc2)cs1)c1cnccn1 | 1.35 (inactive)
76 | Cc1cc(C)nc(N2CCC(C(=O)Nc3ccc4c(c3)OCCO4)CC2)n1 | 1.22 (inactive)
77 | CCOC(=O)Cc1csc(NC(=O)COc2ccc3c(C)cc(=O)oc3c2)n1 | 0.61 (inactive)
78 | CC(=O)Nc1cccc(-c2csc(Nc3cccc(C)n3)n2)c1 | 8.2 (active)

Row | Compound | fold change
79 | COc1cc(-c2nc(-c3ccncc3)no2)cc(OC)c1OC | 0.54 (inactive)
80 | Cc1csc(NC(=S)Nc2cccc(Cl)c2)n1 | 3.32 (active)
81 | Cc1ccc(N=Cc2c(O)n(-c3nccs3)c(=O)c3ccccc23)c(C)c1 | 1.01 (inactive)
82 | O=C(N/N=C/c1cc2c(cc1Br)OCO2)C1COc2ccccc2O1 (stereo not drawn) | 1.55 (inactive)
83 | CC(C)CC(=O)NC(=S)NCc1ccccc1 | 1.01 (inactive)
84 | Cc1ccc(C(=O)NCCNC(=O)c2ccccc2)cc1 | 1.15 (inactive)
85 | CCOc1ncccc1C(=O)OCC(=O)NC1CC1 | 1.17 (inactive)
86 | O=C(CN1CCC(O)(c2ccccc2)CC1)Nc1ccc2c(c1)OCCO2 | 0.97 (inactive)
87 | Cc1cc(C(=O)NCCCc2ccccc2)no1 | 1.33 (inactive)
88 | O=C(CSc1cccc[n+]1[O-])c1ccc(Cl)cc1 | 1.21 (inactive)
89 | COc1cc([N+](=O)[O-])ccc1NC(=S)N1CCN(c2ccccn2)CC1 | 1 (inactive)
90 | COc1cccc(-c2nc3cc(C)ccc3o2)c1 | 6.47 (active)
91 | O=C(NCCC1=CCCCC1)c1ccc(Cl)c([N+](=O)[O-])c1 | 1.68 (inactive)
92 | COc1ccc(OC)c(Nc2nc(-c3ccc(O)c(O)c3)cs2)c1 | 1.32 (inactive)
93 | Cc1ccccc1N1C(=O)C(Oc2ccc(Cl)cc2)C1CNCC1CCCO1 (stereo not drawn) | 1.25 (inactive)
94 | N/C(=N\OC(=O)/C=C/c1ccccc1)c1ccc(Br)cc1 | 1.46 (inactive)
95 | Cc1ccc(OCC(=O)NC(C)c2ccccc2)c([N+](=O)[O-])n1 (stereo not drawn) | 1.1 (inactive)
96 | Cc1ccc(-c2cc(C(=O)N3CCc4ccccc4C3)no2)cc1 | 1.06 (inactive)
97 | COn1c(-c2ccc(Cl)cc2Cl)nc2ncccc21 | 1.29 (inactive)
98 | Cc1ccc(C(=O)NNC(=O)c2cccs2)cc1 | 1.67 (inactive)
99 | O=C1/C(=C/c2cccs2)CCc2ccccc21 | 5.83 (active)
100 | CN(C)CCOc1cccc(Br)c1 | 1.12 (inactive)
101 | COCCNc1nc2nonc2nc1N1CCCC1c1nccs1 (stereo not drawn) | 1.05 (inactive)
102 | O=C(N/N=C/c1ccc2c(c1)OCO2)C(=O)N1CCCC1 | 1.4 (inactive)
103 | O=c1oc2ccccc2cc1-c1csc(Nc2ccc(O)cc2)n1 | 7.39 (active)
